Reference: the supplement of paper PMC10933113
Unmarked numbers belong to inactive results.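 Rule for the calls: active = curve rank above 3; inactive = curve rank 0.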

What follows are molecules tested on KeratinoSens (HaCaT ARE-luciferase) cells (assay: Nrf2/ARE luciferase activation call in qHTS KeratinoSens assay (1 = active, 0 = inactive)).

SMILES	Nrf2/ARE luciferase activation call
O=C(O)/C=C/C(=O)O.OCCOCCN1CCN(C2=Nc3ccccc3Sc3ccccc32)CC1.OCCOCCN1CCN(C2=Nc3ccccc3Sc3ccccc32)CC1	not active ARE inducer (skin sensitizer alert)
Cc1ccc(S(=O)(=O)O)cc1.NC1CCN(c2nc3c(cc2F)c(=O)c(C(=O)O)cn3-c2ccc(F)cc2F)C1 (centres undefined)	not active ARE inducer (skin sensitizer alert)
Nc1nc(N)nc(-c2cc(Cl)ccc2Cl)n1.O=C(O)/C=C\C(=O)O	not active ARE inducer (skin sensitizer alert)
CCOCCn1c(N2CCCN(C)CC2)nc2ccccc21.O=C(O)/C=C/C(=O)O.O=C(O)/C=C/C(=O)O	not active ARE inducer (skin sensitizer alert)
CCOC(=O)Nc1ccc(NCc2ccc(F)cc2)nc1N.O=C(O)/C=C\C(=O)O	not active ARE inducer (skin sensitizer alert)
CN1CCC[C@@H]1CCO[C@](C)(c1ccccc1)c1ccc(Cl)cc1.O=C(O)/C=C/C(=O)O	not active ARE inducer (skin sensitizer alert)
COCCc1ccc(OCC(O)CNC(C)C)cc1.COCCc1ccc(OCC(O)CNC(C)C)cc1.O=C(O)[C@H](O)[C@@H](O)C(=O)O (centres undefined)	not active ARE inducer (skin sensitizer alert)
C[n+]1c2cc(N)ccc2cc2ccc(N)cc21.Nc1ccc2cc3ccc(N)cc3nc2c1.[Cl-]	active ARE inducer (skin sensitizer alert)
CCN(C(=O)c1cc(C)cc(OC[C@H](C)Nc2ccncc2)c1)C(C)C.Cc1ccc(S(=O)(=O)O)cc1	not active ARE inducer (skin sensitizer alert)
CCn1cc[n+](C)c1.O=S(=O)([O-])C(F)(F)F	not active ARE inducer (skin sensitizer alert)
CCCc1nn(C)c2c(=O)[nH]c(-c3cc(S(=O)(=O)N4CCN(C)CC4)ccc3OCC)nc12.O=C(O)CC(O)(CC(=O)O)C(=O)O	not active ARE inducer (skin sensitizer alert)
CCOCC(O)COc1ccc(NC(=O)CC[S+](C)C)cc1.Cc1ccc(S(=O)(=O)[O-])cc1 (centres undefined)	not active ARE inducer (skin sensitizer alert)
CCCC[N+]1(C)CCCC1.O=S(=O)([O-])C(F)(F)F	not active ARE inducer (skin sensitizer alert)
CNC[C@H](O)c1ccc(O)c(O)c1.O=C(O)[C@H](O)[C@@H](O)C(=O)O	not active ARE inducer (skin sensitizer alert)
